# Among all 2,400 compounds or so, about 2,100 (88%) were called active. The set was probably picked from earlier hits. A selection follows. Unmarked numbers belong to inactive results.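 How the source made its calls: active means inhibition above the average of every tested compound plus 3 SD (cut at about 3.8% in these data); inactive means the rest.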
# Target: Nuclear receptor subfamily 0 group B member 1 (Homo sapiens) (UniProt P51843)
# Assay: DAX1 (NR0B1) inhibitors relieving SF-1 repression, confirmation, cell-based, luminescence, HEK293T, full-length DAX-1, SF-1 activated StAR promoter (AID 652134);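 further: 0% = DAX-1 cells with DMSO and 100% = no DAX-1 control cells with DMSO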
# Details: HEK293T StAR-promoter luciferase reporter, SF-1/DAX-1 repression; at 6.8 µM; active compounds read high
# Chain of Nuclear receptor subfamily 0 group B member 1 (Homo sapiens) (P51843 whole entry, looked up): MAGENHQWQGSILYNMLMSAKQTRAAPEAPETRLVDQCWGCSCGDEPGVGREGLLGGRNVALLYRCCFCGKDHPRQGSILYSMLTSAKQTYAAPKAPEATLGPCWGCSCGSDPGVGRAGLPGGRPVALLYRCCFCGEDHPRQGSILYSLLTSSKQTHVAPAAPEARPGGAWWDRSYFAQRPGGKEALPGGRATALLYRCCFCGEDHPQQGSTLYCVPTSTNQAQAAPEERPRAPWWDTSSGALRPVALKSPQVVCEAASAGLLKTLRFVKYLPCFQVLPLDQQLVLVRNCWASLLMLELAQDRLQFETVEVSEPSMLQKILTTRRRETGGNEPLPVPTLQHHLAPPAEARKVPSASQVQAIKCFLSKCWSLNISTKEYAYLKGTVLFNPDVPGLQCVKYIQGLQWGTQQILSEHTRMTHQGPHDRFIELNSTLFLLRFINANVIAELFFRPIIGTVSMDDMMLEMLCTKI
row,SMILES,inhibition
1,Cc1cc(OCc2cc(C(=O)NCc3cc(C(C)C)no3)no2)cc(C)c1Cl,6.04% (active)
2,C(=N\Nc1ccc2ccccc2n1)/c1ccc2c(c1)OCO2,13.2% (active)
3,CCCOc1ccc(C(=O)NCCc2ccccc2)cc1,11.2% (active)
4,Clc1ccc(Nc2nc(-c3cccs3)cs2)nc1,13.8% (active)
5,CCC(=O)Nc1ccc(-c2ccc(N3CCCCC3)nn2)cc1,3.57%
6,O=C(Nc1ccc2ccccc2c1[N+](=O)[O-])c1ccccc1,8.86% (active)
7,CCc1ccc2oc(-c3ccc(N)cc3)nc2c1,12.2% (active)
8,CC1CCN(C(=O)COC(=O)c2cc(=O)[nH]c3ccccc23)CC1,9.14% (active)
9,COc1cc(/C=N/O)ccc1OCc1ccc([N+](=O)[O-])cc1,11.6% (active)
10,COc1ccc2nc(-c3ccccn3)ccc2c1,12.2% (active)
11,CCN(CC(=O)Nc1c(F)cccc1F)C(=O)c1cnc(C)cn1,0.35%
12,COc1ccccc1-c1cc(C(=O)N2CCCCC2)no1,13.3% (active)
13,O=C(O)c1ccc(N/N=C/c2cn(-c3ccccc3)nc2-c2cccs2)cc1,12.7% (active)
14,O=C(NCCc1c[nH]c2ccccc12)c1cc2ccccc2oc1=O,10.1% (active)
15,Brc1ccc2nc(N3CCCC3)sc2c1,7.35% (active)
16,O=C(c1cc(-c2ccccc2O)on1)N1CCCC1,11.2% (active)
17,Cc1ccc(N/C=C/C(=O)c2ccccc2)cc1C,10.3% (active)
18,Cc1ccc(S(=O)Cc2ccc(C(=O)N3CCN(C4CCCCC4)CC3)o2)cc1 (configuration not stated),5.33% (active)
19,COc1ccc(/C=C/C(=O)Nc2ccc(C34CC5CC(CC(O)(C5)C3)C4)cc2)cc1OC,4.27% (active)
20,CC(C)c1ccc(C=NNc2ccc([N+](=O)[O-])cn2)cc1,14.9% (active)
21,Cc1ccccc1OCC(=O)Nc1ccc2c(c1)ncn2C,8.73% (active)
22,NC(=O)CSc1nnc(NC(=O)c2ccc3ccccc3c2)s1,10% (active)
23,COc1ccc(CCOC2OC(CO)C(OC(=O)/C=C/c3ccc(O)c(OC)c3)C(O[C@H]3O[C@@H](C)[C@H](O)[C@@H](O)[C@H]3O)C2O)cc1O (some centres not stated),2.5%

row,SMILES,inhibition
1,COc1ccc2nc(SCc3ccccc3)nc(C)c2c1,20.3% (active)
2,c1ccc(Cc2c(-c3ccco3)nc3c4ccccc4ccn23)cc1,12.1% (active)
3,CN1CCN(c2ccc(NC(=O)c3ccc4c(c3)OCCO4)cc2Cl)CC1,6.62% (active)
4,COC(=O)Nc1nc2ccc(C(=O)C3CC3)cc2[nH]1,17.1% (active)
5,Cc1cc(C(=O)NCCc2ccc(Cl)cc2)c(C)o1,3.8% (active)
6,O=C(CSc1cccc[n+]1[O-])c1ccc(-c2ccccc2)cc1,3.72% (active)
7,CC(=O)Nc1cccc(C(=O)OCC(=O)c2ccc3c(c2)OCO3)c1,14.1% (active)
8,O=C(CCc1ccccc1)Nc1ncc([N+](=O)[O-])s1,3.12%
9,COc1ccc(OCc2cc(C(=O)N3CCCC3)no2)c2ccccc12,6.33% (active)
10,CC1CCN(CCCNC(=O)CN2C(=O)CSc3ccc(S(=O)(=O)N4CCCCC4)cc32)CC1,2.3%
11,Cc1ccccc1Nc1nc(N)nc(CSc2ccccc2)n1,19.3% (active)
12,COc1ccc(Nc2ncc(F)c(N3CCOCC3)n2)cc1,11.3% (active)
13,COc1ccc(-c2csc(-c3cccs3)n2)cc1OC,10.7% (active)
14,Fc1ccc2cnc(-c3ccccc3)cc2c1,6.65% (active)
15,Cc1ccc(-n2cc3ccc([N+](=O)[O-])cc3n2)cc1,12.1% (active)
16,Cc1sc(NC(=O)c2ccc3ncsc3c2)c(C(N)=O)c1C,14.4% (active)
17,Cc1ccc(C(=O)NNC(=O)c2ccc3c(c2)OCCO3)cc1,3.83% (active)
18,COC(=O)c1sc(NC(=O)c2ccc(OC)cc2OC)nc1C,13.9% (active)
19,COc1ccc(-c2cn3ccsc3n2)cc1,12.2% (active)
20,CN1OC[C@@H]2CN[C@H](c3ccc(-c4ccccc4)cc3)C[C@@H]21,8.84% (active)
21,c1ccc2[nH]c(-c3nc4ccccc4[nH]3)nc2c1,11.3% (active)
22,OC(c1ccccc1)c1nc(-c2cnc3ccccc3c2)cs1 (configuration not stated),13% (active)
23,Cc1ccc(-c2nc3ccccc3[nH]2)cc1N,11.7% (active)

row,SMILES,inhibition
1,O=C(Nc1ncccc1O)c1ccc(S(=O)(=O)N2CCCCCC2)cc1,7.57% (active)
2,CN1CCN(C(=O)c2ccc(-c3ccc(Br)cc3)o2)CC1,6.02% (active)
3,O=c1c2c(nc3n1CCCCC3)sc1c(O)cccc12,16.3% (active)
4,CCSc1nnc(NC(=O)c2ccc(C)cc2)s1,10% (active)
5,O=C(NCC1(N2CCCCC2)CCCCC1)c1ccc(NS(=O)(=O)c2ccc(F)cc2)cc1,9.71% (active)
6,CCc1ccc(NC2Nc3cc(C)nn3S2)cc1 (configuration not stated),10.6% (active)
7,O=C(Nc1ccc(NC(=O)c2cccs2)cn1)c1ccco1,12.9% (active)
8,CCc1ccc(NC(=O)N2CCc3ccccc3C2)cc1,5.01% (active)
9,C=CCn1c(SCC(=O)Nc2ccc(NC(C)=O)cc2)nc2sc(C)c(C)c2c1=O,-0.94%
10,CCN(c1ccccc1)S(=O)(=O)c1ccc(OCC(=O)N2CCCC2)cc1,0.88%
11,COc1ccc(-c2cn3ccc(C)cc3n2)cc1,9.6% (active)
12,CC(C)c1ccc(Nc2nnc(SCC(=O)c3nnc(-c4ccccc4)o3)s2)cc1,7.92% (active)
13,CCOc1ccc(-c2nnc(-c3ccco3)o2)cc1,9.81% (active)
14,Nc1ccc(C(=O)Nc2ccccc2N)cc1,94.3% (active)
15,COc1ccccc1Cc1c(-c2ccc(F)cc2)nc2ccc(C)cn12,4.48% (active)
16,CSCCC(NC(=O)c1ccco1)C(=O)Nc1cc(C)ccn1 (configuration not stated),12.7% (active)
17,O=C(Nc1ccccc1)Nc1nc2ccccc2s1,14.6% (active)
18,CCOC(=O)c1c(S(=O)(=O)Nc2ccc(CN3CCC(C)CC3)cc2)c(C)n(C)c1C,4.2% (active)
19,O=C(NC(=S)NC1CCCCC1)c1ccc(Cl)cc1,6.95% (active)
20,CC[C@]1(O)C[C@@H]2CN(CCc3c([nH]c4ccccc34)[C@@](C(=O)OC)(c3cc4c(cc3OC)N(C)[C@H]3[C@@](O)(C(=O)OC)[C@H](OC(C)=O)[C@]5(CC)C=CCN6CC[C@]43[C@@H]65)C2)C1,19.4% (active)
21,CC[C@]1(O)CC2CN(CCc3c([nH]c4ccccc34)[C@@](C(=O)OC)(c3cc4c(cc3OC)N(C=O)[C@H]3[C@@](O)(C(=O)OC)[C@H](OC(C)=O)[C@]5(CC)C=CCN6CC[C@]43[C@@H]65)C2)C1 (some centres not stated),17.7% (active)

# Source: PubChem BioAssay AID652134 (The Scripps Research Institute Molecular Screening Center, 2013)
